Experimental data published in PubChem BioAssay AID652057 (Broad Institute, 2013).
Out of some 1,400 compounds screened, about 1,000 (71%) were called active. How the calls were made is not given here. So high a share suggests a set chosen from earlier hits. Not all results are given here. Potency and affinity values are given separately.

test: inhibitors of HIV Env-driven cell fusion, dose response, cherry-pick (AID 652057); conditions: HeLa-JRFL Env/CEM21 cell fusion, luciferase; series mostly up to 35 µM

Activity change, negative = inhibition, inactive:
CC(OC(=O)c1ccc(NC(=O)CC#N)cc1)C(=O)NCCC1=CCCCC1 (stereo not drawn)
CC(=O)c1c(C)[nH]c(C(=O)OCC(=O)Nc2c(C)cccc2C)c1C
CC(=O)c1c(C)[nH]c(C(=O)OCCCCN2C(=O)c3ccccc3C2=O)c1C
COc1ccc(S(=O)(=O)N2CCCCC2)cc1NC(=O)CN(Cc1ccco1)Cc1ccco1
COc1ccc(S(=O)(=O)N2CCCCC2)cc1NC(=O)CCCOc1ccc(C)cc1
COc1ccccc1C(=O)Nc1ccc2c(c1)OC[C@H](C)N(C(C)=O)C[C@H](C)[C@H](OC)CN(C)C2=O
COc1ccc(NC(=O)C(=O)NCC2CCCN2S(=O)(=O)c2cccs2)cc1 (stereo not drawn)
CNC[C@@H]1Oc2ccc(NS(C)(=O)=O)cc2CC(=O)N([C@H](C)CO)C[C@H]1C
O=C(C[C@@H]1C[C@@H]2c3cc(NC(=O)C4CCOCC4)ccc3O[C@@H]2[C@H](CO)O1)NCc1ccccc1F
O=C(CCNC(=O)c1ccc(Br)cc1)NNC(=O)COc1ccccc1F
O=C(NCc1ccccc1)c1ccc(C(=O)NCc2ccccc2)cc1
O=C(C[C@@H]1C[C@@H]2c3cc(NC(=O)C4CCOCC4)ccc3O[C@@H]2[C@H](CO)O1)NCCc1ccccc1
CN(C)C(=O)C[C@H]1C[C@@H]2c3cc(NC(=O)NC4CCCCC4)ccc3O[C@@H]2[C@H](CO)O1
Cc1ccccc1-n1c(=O)c2ccccc2n2cnnc12
Cc1nc2ccc(NC(=O)c3cc(S(=O)(=O)N(C)c4ccccc4)ccc3Cl)cc2s1
Cc1ccc(NS(=O)(=O)c2cc(C(=O)N(C)C3CCN(C)CC3)ccc2Cl)cc1Cl
Cc1ccc(-n2nc3c(c2NC(=O)c2ccco2)CS(=O)C3)cc1 (stereo not drawn)
CCN(CCn1cccn1)C(=O)CC1C(=O)NCCN1CCc1ccccc1 (stereo not drawn)
O=C(CC1C(=O)NCCN1Cc1cccc(F)c1)NC1CCCCC1 (stereo not drawn)
COc1ccccc1S(=O)(=O)N[C@H]1CC[C@@H](CC(=O)N2CCN(C)CC2)O[C@H]1CO
O=C(O)C[C@@H]1C=C[C@H](NC(=O)Nc2ccccc2)[C@H](CO)O1
COc1ccccc1S(=O)(=O)N[C@H]1CC[C@H](CC(=O)N2CCN(C)CC2)O[C@H]1CO
O=C(O)C[C@@H]1C=C[C@@H](NC(=O)Nc2ccccc2)[C@H](CO)O1
Nc1ccn([C@@H]2O[C@H](C(=O)NCc3ccc4c(c3)OCO4)[C@@H](O)[C@H]2O)c(=O)n1
Cc1ccc(S(=O)(=O)N[C@@H]2CC[C@H](CCNC(=O)c3ccccc3F)O[C@H]2CO)cc1
CCN(C1CCCCC1)S(=O)(=O)c1ccc(S(=O)(=O)NCc2ccncc2)cc1
CO[C@H]1CN(C)C(=O)c2cc(NC(=O)C3CCOCC3)ccc2OC[C@H](C)N(Cc2nccs2)C[C@H]1C
CCCC(=O)Nc1ccc2c(c1)OC[C@H](C)N(C(=O)CN(C)C)C[C@@H](C)[C@H](OC)CN(C)C2=O
CO[C@H]1CN(C)C(=O)c2ccc(NC(=O)C3CC3)cc2OC[C@@H](C)N(C(C)=O)C[C@@H]1C
CCCC(=O)Nc1ccc2c(c1)OC[C@@H](C)N(C(=O)CN(C)C)C[C@H](C)[C@@H](OC)CN(C)C2=O
CO[C@@H]1CN(C)C(=O)c2ccc(NS(C)(=O)=O)cc2OC[C@@H](C)N(C(=O)C2CCCCC2)C[C@H]1C
CO[C@@H]1CN(C)C(=O)c2ccc(NC(C)=O)cc2OC[C@@H](C)N(Cc2cncnc2)C[C@@H]1C
CO[C@H]1CN(C)C(=O)c2ccc(NC(=O)Nc3cccc(F)c3)cc2OC[C@H](C)NC[C@H]1C
CO[C@H]1CN(C)C(=O)c2ccc(NC(=O)Nc3cccc(F)c3)cc2OC[C@@H](C)N(C(C)=O)C[C@H]1C
CCC(=O)Nc1ccc2c(c1)C(=O)N(C)C[C@@H](OC)[C@H](C)CN(C(=O)CC)[C@@H](C)CO2
CCCC(=O)Nc1ccc2c(c1)OC[C@H](C)N(Cc1ccncc1)C[C@H](C)[C@H](OC)CN(C)C2=O
N#Cc1ccc(CSc2nnc(COc3ccccc3)n2-c2ccccc2)cc1
Cc1ccc(S(=O)(=O)N(C)C[C@H]2Oc3ccc(NC(=O)Nc4cccc5ccccc45)cc3C(=O)N([C@H](C)CO)C[C@@H]2C)cc1
